# mHTT CaM bind: inhibitors of human mutant huntingtin-calmodulin interaction | AlphaScreen His-mHTT/GST-CaM binding, luminescence | inhibition, % at 15 µM | 190,000 compounds, 3.6% hits | AID 1671202;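 also: 0% = both proteins with DMSO and 100% = one protein alone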
# Pf apPOL inh: Pf-apPOL DNA polymerase inhibition. inhibition, % at 10 µM. Recombinant Pf-apPOL, molecular beacon fluorescence, 1.5 h. 210,000 compounds, 0.25% hits
# An asterisk follows results filed as active; · = not tested or not shown. The sample as a whole holds a higher share of hits than the screen did. Rule as the data show it: active = inhibition above about 50%; inactive = the rest.
SMILES,mHTT CaM bind,Pf apPOL inh
O=C(NC(Nc1ccc([N+](=O)[O-])cc1)C(Cl)(Cl)Cl)c1cccs1 (centres undefined),34,0
O=C(c1ccccc1)c1ccc(N2CCN(C(=O)c3ccccc3F)CC2)c(F)c1,-4,4
COc1ccc2nc(NC(=O)Cn3c(-c4ccccc4F)nc4ccccc4c3=O)sc2c1,100*,-8
CC1C(=O)N(Cc2cn(CC3CCCCC3)nn2)CCS(=O)(=O)N1Cc1ccc(-c2ccncc2)cc1 (centres undefined),40,10
N=C1S/C(=C\c2cn[nH]c2-c2ccc(F)cc2)C(=O)N1c1ccc(Br)cc1,33,4
Cc1ccc2[nH]c3c(c2c1)CCCC3NCCCOc1ccccc1 (centres undefined),100*,9
Cc1[nH]c2ccccc2c1SCCNC(=O)c1cccc(Cl)c1,23,-18
Cc1ccc(C(=O)N=C2SCCN2C(=O)c2ccc(C)s2)s1,87*,0
CC(=O)Nc1cccnc1-c1ccc(C(=O)Nc2ccc(C(C)C)cc2)cc1,24,1
COc1ccc(NC(=O)C2CCn3c(nc4ccccc43)C2)cc1 (centres undefined),5,-5
COc1ccc(-c2nc3c(c(=O)[nH]2)CCN(C(=O)c2ccoc2)C3)cc1,2,0
Cc1cccc(NC(=O)N2CCc3c(c(-c4nc(C)no4)nn3C)C2)c1,36,-5
O=C(Cn1c(-c2ccccc2F)nc2ccccc2c1=O)Nc1ccc(F)c(Cl)c1,91*,-1
Cc1ccc(O)c(N=Cc2ccc(Cl)c([N+](=O)[O-])c2)c1,23,0
Nc1ccc(-c2nc3ccc(Oc4ccc5nc(-c6ccc(N)cc6)[nH]c5c4)cc3[nH]2)cc1,84*,-3
COc1ccccc1NC(=O)N1CCCC1c1ccc(F)cc1 (centres undefined),-9,-3
COc1cc(OC)cc(C2=Cc3ccccc3C(CC(C)=O)N2c2ccc(-c3cncnc3)cc2)c1 (centres undefined),50*,-3
O=C(Cc1nc(-c2ccccn2)n[nH]1)NC1CC1,100*,-12
CC1=NN(c2ccccc2)C(=O)/C1=C/c1ccc(N)cc1,57*,-5
Cc1nc2c(-c3ccc(Cl)cc3)c(C)nn2c(N)c1-c1ccccc1,-4,-5
CN(C)c1ccc(NC(=O)CN2CCC(c3nc(-c4ccccc4Cl)no3)CC2)cc1,66*,-2
COC(=O)c1ccc(C=C2Oc3cc(OS(C)(=O)=O)cc(C)c3C2=O)cc1,1,-3
Fc1ccc(C2C3=C(Nc4ncnn42)c2ccccc2OC3c2cccc(F)c2)cc1 (centres undefined),27,-5
N#CC1=C(N)SC(N)=C(C#N)C1c1cccc2ccccc12,16,-9
O=C(Nc1ccc2nc(-c3ccco3)c(-c3ccco3)nc2c1)N1CCOCC1,76*,-5
SMILES,mHTT CaM bind,Pf apPOL inh
O=C(NCc1cccs1)NCC1(c2ccc(F)cc2)CC1,-15,-6
CCOC(=O)Cc1csc(NC(=O)c2ncccn2)n1,84*,-16
C/C(Cl)=C\CSc1nc2c(c(=O)[nH]c(=O)n2C)n1Cc1cccc(Br)c1,16,0
COc1ccc(Oc2coc3c(CN4CCCCCC4)c(O)ccc3c2=O)cc1,97*,-3
O=C1C(Nc2ccc(F)c(F)c2)=C(N2CCOCC2)C(=O)c2ccccc21,32,-10
COc1ccc(C(CNC(=O)C(=O)Nc2ccc(F)c(Cl)c2)N2CCN(C)CC2)cc1 (centres undefined),0,1
Cc1ccc([C@H]2C[C@H](O)[C@@H](n3cc(COC(=O)c4ccccc4)nn3)CN2Cc2cccs2)cc1,100*,0
COc1cccc(N2CCN(C(=O)c3ccc4c(c3)NC(=O)C3CCCCN43)CC2)c1 (centres undefined),30,2
N#Cc1c(N2CCCCC2)ncc2c(=O)c3ccccc3[nH]c12,4,0
COc1ccc(CC(=O)Nc2cccc(-c3nnc(-c4ccccc4)o3)c2)cc1,5,-12
COc1cc(OC)c(OC)cc1/C=C1\NC(=O)N(Cc2ccc(Cl)cc2)C1=O,-1,-9
COc1ccc(C(=O)Nc2c3c(nn2-c2cccc(C)c2)CSC3)cc1,35,-8
COc1ccc(-c2cn3ccn(-c4ccc(F)cc4)c(=O)c3n2)cc1,-8,0
CCOc1cc2c(cc1OCC)C1C(C(=O)Nc3cc(C)ccn3)c3ccccc3C(=O)N1CC2 (centres undefined),51*,-3
Nc1ccc(-c2nc3cc(Cl)ccc3o2)cc1,-5,10
CCCn1c(C(=O)N2CCN(C(C)=O)CC2)cc2sc(Br)cc21,54*,-2
Cc1sc(N)nc1-c1c[nH]c2ccccc12,94*,-12
OC(CN1CCN(c2ccccc2Cl)CC1)c1ccc2c(c1)OCO2 (centres undefined),-3,0
COCCN=C1Nc2ccccc2CNC12CCN(C(=O)c1cc(Cl)ccc1OC)C2 (centres undefined),15,-1
O=[N+]([O-])c1cc(C=Nc2c(-c3ccco3)nc3ccccn23)ccc1Br,18,-1
CCn1c(N2CCCC(C(=O)NCc3ccc(OC)cc3OC)C2)cc(=O)n(C)c1=O (centres undefined),12,2
Clc1ccc(CN2CCc3nc(N4CCN(c5ccccc5)CC4)ncc3C2)cc1,41,3
CCCC(=O)NC(c1ccc(F)cc1)c1ccc2cccnc2c1O (centres undefined),100*,2
COc1ccc(OC)c2sc(N(CCCn3ccnc3)C(=O)Cc3ccccc3)nc12,68*,-8
Cc1nc2cccnc2n1C1CCN(C(=O)CC2CCN(C(C)C)CC2)C1 (centres undefined),0,-1
SMILES,mHTT CaM bind,Pf apPOL inh
COc1ccccc1C1Nc2ccccc2NC2=C1C(=O)CC(c1ccc(Cl)cc1)C2 (centres undefined),5,-11
Cc1ccc(NC(=O)CN2C(=O)C(c3ccc(Cl)cc3)=NC2(C)C)cc1C,-10,-4
CCNC(=O)NCCC1CCN(S(=O)(=O)c2ccc(C)cc2)CC1,31,-4
Cc1ccc(C2CC(c3ccc(C)c(C)c3)=NN2C(=O)CN(C)C(=O)C2CC2)cc1 (centres undefined),6,2
COc1cccc(-c2nc(C3CCN(C(=O)c4cc5ccccc5[nH]4)CC3)no2)c1,8,-22
O=C(Nc1cccc(C(F)(F)F)c1)N1CCC(N2CCN(Cc3ccccc3)C2=O)CC1,-5,-4
O=C(Nc1ccc(N2CCCC2)cc1)c1cc(Br)ccc1Cl,86*,0
CCCNc1cc(N2CCCC(CCC(=O)NCc3cnccn3)C2)ncn1 (centres undefined),7,-9
Cc1cccc(NC(=O)N2CCC3(CC2)NC(=O)c2ccccc2N3C)c1,-10,0
Fc1cccc2c1NC(c1ccc(Br)cc1)C1CC=CC21 (centres undefined),40,4
COc1cccc2c1NC(c1ccc(Br)cc1)C1CC=CC21 (centres undefined),58*,5
CCOc1ccccc1Oc1coc2cc(OC(=O)c3c(OC)cccc3OC)ccc2c1=O,2,-7
Cn1c(N2CCC(C(=O)NCc3ccccn3)CC2)cc(=O)n(C)c1=O,70*,1
O=C1OCCN1C(=O)[C@H]1[C@H](c2ccc([N+](=O)[O-])cc2)C(c2ccc(F)cc2)=NN1c1ccc(Br)cc1,65*,-6
Cc1ccc(C(=O)N2CC(CN(C)C)C3(CCOCC3)C2)cn1 (centres undefined),-6,-4
COc1ccc(-c2nn(Cc3ccccc3F)c(=O)c3nc(C)sc23)cc1OC,65*,-8
Cc1ccc(NC(=O)COc2ccc(Br)cc2)cc1,-16,80*
COc1cc([N+](=O)[O-])cc2c1OC1(C=C2)N(C)c2ccc([N+](=O)[O-])cc2C1(C)C (centres undefined),13,1
